Test in all cases: protein-binding microarray (PBM); PBM: ~300 nM protein, 6 mM HEPES pH 7.8, 80 mM KCl, 0.5 mM EDTA, 0.5 mM EGTA, 6% glycerol, 35 ng/ul poly-dIdC, 1% milk, 1 h, room temperature; Ap Aiptasia and Nv Nematostella (sea anemones) / Co Capsaspora / Aq Amphimedon (sponge) / Dm Drosophila / Hu human; RHD is the Rel homology domain; high values mean tight binding
What all share (conditions): dsDNA, one strand shown

One assay addresses T1, GST-Ap-NF-kB RHD (Exaiptasia pallida (Aiptasia), UniProt A0A913YAJ5 2-422).
T1 sequence: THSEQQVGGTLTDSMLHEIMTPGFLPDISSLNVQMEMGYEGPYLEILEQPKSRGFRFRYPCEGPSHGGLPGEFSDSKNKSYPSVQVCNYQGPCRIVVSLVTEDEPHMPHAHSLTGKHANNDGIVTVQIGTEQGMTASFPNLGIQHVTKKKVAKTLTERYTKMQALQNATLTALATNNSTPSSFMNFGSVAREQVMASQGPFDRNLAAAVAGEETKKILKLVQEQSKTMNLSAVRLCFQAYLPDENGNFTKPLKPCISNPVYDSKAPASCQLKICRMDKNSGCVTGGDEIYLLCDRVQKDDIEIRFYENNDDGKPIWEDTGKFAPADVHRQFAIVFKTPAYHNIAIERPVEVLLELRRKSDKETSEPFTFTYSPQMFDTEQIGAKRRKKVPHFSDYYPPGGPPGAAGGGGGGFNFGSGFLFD

Assay [1] concerns the target T2, GST-Nv-NF-kB (Cys allele) (Nematostella vectensis, UniProt E5G601 2-411).
T2 sequence: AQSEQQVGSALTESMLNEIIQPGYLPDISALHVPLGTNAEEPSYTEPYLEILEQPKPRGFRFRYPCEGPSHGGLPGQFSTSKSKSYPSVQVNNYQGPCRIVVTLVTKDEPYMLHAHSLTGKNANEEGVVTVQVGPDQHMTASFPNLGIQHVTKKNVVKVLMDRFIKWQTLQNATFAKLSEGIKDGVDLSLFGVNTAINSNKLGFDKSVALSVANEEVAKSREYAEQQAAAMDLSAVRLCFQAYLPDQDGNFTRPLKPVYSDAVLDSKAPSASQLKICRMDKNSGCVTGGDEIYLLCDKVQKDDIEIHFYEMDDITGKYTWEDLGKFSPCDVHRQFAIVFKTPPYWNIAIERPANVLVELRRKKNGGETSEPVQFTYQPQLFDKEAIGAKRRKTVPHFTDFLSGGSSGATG

Assay [2] has as its target T3, GST-Nv-NF-kB (Ser allele) (Nematostella vectensis, UniProt A7UNT2 2-411).
T3 sequence: T2 sequence with Q21R, C66S, S207N, E215Q, V217A, E225K, A268E, D399E

In another assay the target is T4, GST-Co-NF-kB (Capsaspora owczarzaki, UniProt F1ARL5 200-546).
T4 sequence: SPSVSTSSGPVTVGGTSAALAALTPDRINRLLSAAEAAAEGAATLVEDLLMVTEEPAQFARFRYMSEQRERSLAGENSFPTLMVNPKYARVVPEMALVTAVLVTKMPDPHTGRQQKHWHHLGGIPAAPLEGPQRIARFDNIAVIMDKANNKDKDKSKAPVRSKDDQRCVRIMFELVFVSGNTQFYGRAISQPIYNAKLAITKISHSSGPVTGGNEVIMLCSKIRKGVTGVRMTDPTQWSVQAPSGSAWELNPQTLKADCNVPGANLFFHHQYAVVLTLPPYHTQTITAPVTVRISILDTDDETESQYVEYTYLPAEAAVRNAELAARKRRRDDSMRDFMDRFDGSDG

The next assay addresses T5, GST-Dm-Relish (Drosophila melanogaster, UniProt Q94527 99-473).
T5 sequence: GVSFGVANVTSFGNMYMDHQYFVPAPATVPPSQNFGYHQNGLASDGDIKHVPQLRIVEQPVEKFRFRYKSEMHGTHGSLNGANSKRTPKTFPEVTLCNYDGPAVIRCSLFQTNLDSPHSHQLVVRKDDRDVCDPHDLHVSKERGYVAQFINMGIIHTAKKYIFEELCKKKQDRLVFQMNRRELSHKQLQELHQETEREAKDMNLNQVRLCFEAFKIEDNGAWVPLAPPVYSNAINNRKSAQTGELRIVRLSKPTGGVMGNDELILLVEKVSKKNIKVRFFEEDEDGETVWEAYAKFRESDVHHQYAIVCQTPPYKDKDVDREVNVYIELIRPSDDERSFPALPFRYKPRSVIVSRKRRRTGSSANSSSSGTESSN

The target in a further assay is T6, GST-Aq-NF-kB (Amphimedon queenslandica, UniProt A9Y5G7 2-389).
T6 sequence: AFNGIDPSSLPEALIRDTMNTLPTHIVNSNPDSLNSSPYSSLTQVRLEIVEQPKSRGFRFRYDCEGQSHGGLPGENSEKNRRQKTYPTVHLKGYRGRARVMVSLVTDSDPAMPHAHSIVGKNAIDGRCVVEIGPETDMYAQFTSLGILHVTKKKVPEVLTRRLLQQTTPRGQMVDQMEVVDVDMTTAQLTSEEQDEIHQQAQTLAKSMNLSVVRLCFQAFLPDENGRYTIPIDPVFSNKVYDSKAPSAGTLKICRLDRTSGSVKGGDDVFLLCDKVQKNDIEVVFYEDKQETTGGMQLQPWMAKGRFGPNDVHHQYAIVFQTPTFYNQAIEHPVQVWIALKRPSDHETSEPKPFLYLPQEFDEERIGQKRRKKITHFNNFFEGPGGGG

A further assay concerns the target GST-Hu-p50 (Homo sapiens, UniProt P19838 7-356).

Residue numbers refer to the chain shown, from its start.

We go through twelve sequences from article PMC5700166.

Sequence of GST-Hu-p50 (P19838 7-356): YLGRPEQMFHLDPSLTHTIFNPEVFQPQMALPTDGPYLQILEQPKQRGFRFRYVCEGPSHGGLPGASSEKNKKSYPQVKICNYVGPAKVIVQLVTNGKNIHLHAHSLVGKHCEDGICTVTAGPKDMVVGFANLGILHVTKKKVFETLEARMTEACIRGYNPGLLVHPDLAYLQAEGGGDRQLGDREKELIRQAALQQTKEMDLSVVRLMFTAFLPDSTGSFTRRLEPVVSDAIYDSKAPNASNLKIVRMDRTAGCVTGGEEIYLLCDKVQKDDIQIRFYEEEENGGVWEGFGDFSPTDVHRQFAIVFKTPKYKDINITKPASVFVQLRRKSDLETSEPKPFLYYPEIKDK

For “CCGATTAACATCAGGGGGAAACATGATGTTAATCGGGTCTTGATTCGCTTGACGCTGCTG”, the binding signal worked out at 6.11 z-score with GST-Ap-NF-kB RHD; 7.08 z-score in assay [1]; 9.19 z-score in assay [2]; 10.9 z-score with GST-Co-NF-kB; 3.99 z-score in the assay with GST-Dm-Relish; 5.49 z-score with GST-Aq-NF-kB. The binding signal with GST-Hu-p50 was found to be 6.58 z-score.

With “CCGATTAACATCAGGGGACATTATGATGTTAATCGGGTCTTGATTCGCTTGACGCTGCTG”, the binding signal in the assay with GST-Ap-NF-kB RHD was 5.74 z-score; in assay [1] it was 5.19 z-score; in assay [2], 5.89 z-score; with GST-Co-NF-kB it was 4.2 z-score; with GST-Dm-Relish, 3.51 z-score; in the assay with GST-Aq-NF-kB it was 4.62 z-score. Also, the binding signal with GST-Hu-p50 came to 4.63 z-score.

“CCGATTAACATCAAAGTCCCGGGTGATGTTAATCGGGTCTTGATTCGCTTGACGCTGCTG”: the binding signal in the assay with GST-Ap-NF-kB RHD was found to be 4.32 z-score; in assay [1], 3.61 z-score; in assay [2], 3.64 z-score; with GST-Co-NF-kB it was 1.85 z-score; with GST-Dm-Relish it was 4.38 z-score; with GST-Aq-NF-kB, 3.49 z-score. In the assay with GST-Hu-p50, the binding signal was determined as 3.83 z-score.

Regarding “CCGATTAACATCAGGGGGAATTATGATGTTAATCGGGTCTTGATTCGCTTGACGCTGCTG”, the binding signal came out at 7.99 z-score with GST-Ap-NF-kB RHD; 9.53 z-score in assay [1]; 10.6 z-score in assay [2]; 9.25 z-score with GST-Co-NF-kB; 7.03 z-score with GST-Dm-Relish; 7 z-score with GST-Aq-NF-kB. In the assay with GST-Hu-p50, the binding signal was determined as 7.24 z-score.

Regarding “CCGATTAACATCAAAAGTCCCCTTGATGTTAATCGGGTCTTGATTCGCTTGACGCTGCTG”, the binding signal with GST-Ap-NF-kB RHD stood at 8.69 z-score; in assay [1], 9.23 z-score; in assay [2], 8.99 z-score; with GST-Co-NF-kB it was 3.35 z-score; in the assay with GST-Dm-Relish it was 9.45 z-score; with GST-Aq-NF-kB, 7.89 z-score. For the same sequence, the binding signal with GST-Hu-p50 amounted to 7.27 z-score.

In the case of “CCGATTAACATCAAGGGGGATTATGATGTTAATCGGGTCTTGATTCGCTTGACGCTGCTG”, the binding signal came out at 8.36 z-score with GST-Ap-NF-kB RHD; 7.48 z-score in assay [1]; 8.59 z-score in assay [2]; 4.73 z-score with GST-Co-NF-kB; 6.5 z-score with GST-Dm-Relish; 6.85 z-score with GST-Aq-NF-kB. In the assay with GST-Hu-p50, this sequence showed a binding signal of 7.48 z-score.

With “CCGATTAACATCATAAACCCCCATGATGTTAATCGGGTCTTGATTCGCTTGACGCTGCTG”, the binding signal in the assay with GST-Ap-NF-kB RHD stood at 5.78 z-score; in assay [1], 4.95 z-score; in assay [2] it was 5.67 z-score; in the assay with GST-Co-NF-kB, 2.59 z-score; in the assay with GST-Dm-Relish it was 7.12 z-score; with GST-Aq-NF-kB, 4.77 z-score. The same sequence came in with a binding signal with GST-Hu-p50 of 6.3 z-score.

For “CCGATTAACATCAAAGCATCCCCTGATGTTAATCGGGTCTTGATTCGCTTGACGCTGCTG”, the binding signal is 4.67 z-score in the assay with GST-Ap-NF-kB RHD; 5.06 z-score in assay [1]; 6.87 z-score in assay [2]; 3.43 z-score with GST-Co-NF-kB; 3.26 z-score in the assay with GST-Dm-Relish; 4.15 z-score with GST-Aq-NF-kB. The same sequence displayed a binding signal with GST-Hu-p50 of 4.58 z-score.

Turning to “CCGATTAACATCAAGAAAGTCCCTGATGTTAATCGGGTCTTGATTCGCTTGACGCTGCTG”, the binding signal was determined as 7.56 z-score with GST-Ap-NF-kB RHD; 8.86 z-score in assay [1]; 8.7 z-score in assay [2]; 1.38 z-score with GST-Co-NF-kB; 7.13 z-score with GST-Dm-Relish; 6.74 z-score with GST-Aq-NF-kB. Further, the binding signal with GST-Hu-p50 was determined as 6.05 z-score.

For the sequence “CCGATTAACATCAGGGAAATACCTGATGTTAATCGGGTCTTGATTCGCTTGACGCTGCTG”, the binding signal with GST-Ap-NF-kB RHD is 6 z-score; in assay [1], 8.81 z-score; in assay [2] it was 6.78 z-score; in the assay with GST-Co-NF-kB, 3.06 z-score; with GST-Dm-Relish, 8.42 z-score; with GST-Aq-NF-kB, 9.82 z-score. The binding signal with GST-Hu-p50 came to 5.57 z-score.

Turning to “CCGATTAACATCAGGACTTTCCCTGATGTTAATCGGGTCTTGATTCGCTTGACGCTGCTG”, the binding signal in the assay with GST-Ap-NF-kB RHD amounted to 6.5 z-score; in assay [1], 10.2 z-score; in assay [2] it was 6.68 z-score; in the assay with GST-Co-NF-kB it was 1.87 z-score; with GST-Dm-Relish it was 7.98 z-score; with GST-Aq-NF-kB, 10.5 z-score. This sequence returned a binding signal with GST-Hu-p50 of 5.32 z-score.

As for “CCGATTAACATCAAGGATCCCCCTGATGTTAATCGGGTCTTGATTCGCTTGACGCTGCTG”, the binding signal was determined as 8.01 z-score with GST-Ap-NF-kB RHD; 6.51 z-score in assay [1]; 6.9 z-score in assay [2]; 5.03 z-score with GST-Co-NF-kB; 8.82 z-score with GST-Dm-Relish; 6.4 z-score with GST-Aq-NF-kB. The binding signal in the assay with GST-Hu-p50 amounted to 6.43 z-score.
